31 compounds from PubChem BioAssay (EPA / NIEHS) can be followed below.

Molecules are shown by their SMILES. Records with an inconclusive call do not appear. The source made the active and inactive calls. Rule for the calls: active = hit-call score of the fitted dose curve at least 0.9, where 1 is the maximum; inconclusive = response in the unintended direction; inactive = score below 0.9.

Chain of human Peroxisome Proliferator-activated Receptor delta (PPARd), PPARD (gene 5467) (Q03181 whole entry, looked up, the tested form may be a part): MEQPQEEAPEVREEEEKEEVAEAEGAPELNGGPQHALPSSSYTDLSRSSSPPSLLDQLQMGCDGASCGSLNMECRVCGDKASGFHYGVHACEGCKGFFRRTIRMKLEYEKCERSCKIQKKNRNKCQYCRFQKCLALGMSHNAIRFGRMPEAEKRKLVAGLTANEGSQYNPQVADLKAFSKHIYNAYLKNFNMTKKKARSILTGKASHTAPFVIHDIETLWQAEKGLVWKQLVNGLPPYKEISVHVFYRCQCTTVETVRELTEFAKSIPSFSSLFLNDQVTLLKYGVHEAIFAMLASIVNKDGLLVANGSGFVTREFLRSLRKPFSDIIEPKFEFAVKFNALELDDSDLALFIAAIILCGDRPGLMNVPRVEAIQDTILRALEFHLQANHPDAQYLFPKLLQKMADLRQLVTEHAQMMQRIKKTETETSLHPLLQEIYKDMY
Chain of human Peroxisome Proliferator-activated Receptor alpha (PPARa), PPARA (gene 5465) (Q07869 whole entry, looked up, the tested form may be a part): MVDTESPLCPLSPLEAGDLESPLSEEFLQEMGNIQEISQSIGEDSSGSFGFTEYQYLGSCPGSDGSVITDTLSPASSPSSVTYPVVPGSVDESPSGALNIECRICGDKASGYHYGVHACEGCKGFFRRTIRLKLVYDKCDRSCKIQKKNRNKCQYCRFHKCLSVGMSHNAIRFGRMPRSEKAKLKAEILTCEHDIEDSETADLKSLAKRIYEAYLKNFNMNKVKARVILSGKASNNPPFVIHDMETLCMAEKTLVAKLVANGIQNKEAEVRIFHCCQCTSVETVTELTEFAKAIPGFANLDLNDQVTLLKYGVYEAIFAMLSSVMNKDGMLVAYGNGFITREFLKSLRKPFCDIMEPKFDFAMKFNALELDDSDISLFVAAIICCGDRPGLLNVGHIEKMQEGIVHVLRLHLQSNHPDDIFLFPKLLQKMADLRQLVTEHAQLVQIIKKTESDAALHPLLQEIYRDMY

The target of one assay is human Peroxisome Proliferator-activated Receptor alpha (PPARa), PPARA (gene 5465) (UniProt Q07869). Kind of assay: ATG_PPARa_TRANS: Attagene TRANS-FACTORIAL HepG2 Assay for human Peroxisome Proliferator-activated Receptor alpha (PPARa) (AID 2283001). In short, it runs like this:
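Read-out is fluorescence of reporter cDNA fragments resolved by capillary electrophoresis after RT-PCR. Human HepG2 liver cells carried transfected PPARa-Gal4 chimera and GAL4-UAS reporter units, treated 24 h; activity scored as increase over DMSO.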
For the compound `COC(=O)C1CCC(C(=O)OC)CC1` (stereo unspecified), the call was inactive.

In the case of `Oc1ccc(Nc2ccccc2)cc1`, the compound was called inactive.

As for `CC(C)=CCCC(C)CCOC(=O)C(C)C` (stereo unspecified), the compound was classed as inactive.

Consider `C=C(C)C(=O)OCC(F)(F)C(F)(F)C(F)(F)F`, for which the outcome was inactive.

As to `C=CC(=O)OCC(F)(F)C(F)(F)C(F)(F)C(F)(F)C(F)(F)C(F)(F)C(F)(F)F`, the compound was called inactive.

Regarding `O=C(O)C(F)(F)C(F)(F)C(F)(F)C(F)(F)C(F)(F)C(F)(F)C(F)(F)C(F)(F)C(F)(F)C(F)(F)C(F)(F)C(F)(F)F`, the compound was classed as inactive.

Regarding `FC(F)(F)C(F)(F)C(F)(F)C(F)(F)C(F)(F)C(F)(F)C(F)(F)C(F)(F)F`, the result was inactive.

On to `OCC(F)(F)C(F)(F)C(F)(F)C(F)F`, for which the outcome was inactive.

As for `C=CC(F)(F)C(F)(F)C(F)(F)C(F)(F)C(F)(F)C(F)(F)C(F)(F)C(F)(F)F`, the compound was classed as inactive.

Take `CN(C)Cc1ccccc1O`: the compound was called inactive.

Take `CCN(Cc1cccc(S(=O)(=O)O)c1)c1ccc(C(=C2C=CC(=[N+](CC)Cc3cccc(S(=O)(=O)O)c3)C=C2)c2ccc(O)cc2S(=O)(=O)[O-])cc1`: the call was inactive.

In the case of `CCCCCCCOC(=O)c1ccccc1C(=O)OCCCCCCC`, the compound was called inactive.

Consider `CCCCCC=O`, for which the result was inactive.

Consider `OCCCC(F)(F)C(F)(F)C(F)(F)F`, for which the result was inactive.

Regarding `O[Si](c1ccccc1)(c1ccccc1)c1ccccc1`, the result was inactive.

Another assay has as its target human Peroxisome Proliferator-activated Receptor delta (PPARd), PPARD (gene 5467) (UniProt Q03181). Kind of assay: ATG_PPARd_TRANS: Attagene TRANS-FACTORIAL HepG2 Assay for human Peroxisome Proliferator-activated Receptor delta (PPARd) (AID 2283002). In short, it runs like this:
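Transient HepG2 transfection (multiple GAL4-UAS RTUs, chimeric receptor-Gal4); 24 h dosing; total RNA → oligo(dT) RT → PCR → 6-FAM primer extension → HpaI cut → CE. Positive direction vs DMSO.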
With `COC(=O)CCC(F)(F)C(F)(F)C(F)(F)C(F)(F)F`, the compound was called inactive.

For the compound `O=C(O)C(F)(F)C(F)(F)F`, the outcome was inactive.

For the compound `FC(F)(F)C(F)(F)C(F)(F)C(F)(F)CCI`, the result was inactive.

As to `O=C(CC(=O)C(F)(F)C(F)(F)F)C(F)(F)F`, the outcome was inactive.

`FC(F)(F)C(F)(F)C(F)(F)C(F)(F)C(F)(F)C(F)(F)CCS`: the result was inactive.

As to `CCCCCCS`, the outcome was inactive.

For the compound `O=C(Cl)C(F)(F)C(F)(F)C(F)(F)C(F)(F)C(F)(F)C(F)(F)C(F)(F)C(F)(F)F`, the outcome was inactive.

With `O=C(O)C(F)(F)C(F)(F)C(F)(F)C(F)(F)C(F)(F)C(F)(F)C(F)(F)C(F)(F)Cl`, the outcome was inactive.

As to `Cc1ccc(S(=O)(=O)NCl)cc1`, the result was inactive.

On to `FC(F)(F)C(F)(F)CNCC(F)(F)C(F)(F)F`, for which the call was inactive.

As for `O=P(O)(O)OCCC(F)(F)C(F)(F)C(F)(F)C(F)(F)C(F)(F)C(F)(F)F`, the compound was called inactive.

Turning to `C=CC/C=C/C/C=C/C/C=C/C`, the result was inactive.

For the compound `C1COCCN1`, the call was inactive.

With `CCO[Si](CCC(F)(F)C(F)(F)C(F)(F)C(F)(F)C(F)(F)C(F)(F)F)(OCC)OCC`, the call was inactive.

Consider `O=C(O)C(F)(OC(F)(F)C(F)(OC(F)(F)C(F)(OC(F)(F)C(F)(F)C(F)(F)F)C(F)(F)F)C(F)(F)F)C(F)(F)F` (stereo unspecified), for which the compound was called inactive.

`COC(=O)C1CCC(C(=O)OC)CC1` (stereo unspecified): the compound was called inactive.

In the case of `Oc1ccc(Nc2ccccc2)cc1`, the compound was called inactive.

In the case of `CC(C)=CCCC(C)CCOC(=O)C(C)C` (stereo unspecified), the result was inactive.

For the compound `FC(F)(Br)C(F)(F)C(F)(F)C(F)(F)C(F)(F)C(F)(F)Br`, the call was inactive.

With `C=C(C)C(=O)OCC(F)(F)C(F)(F)C(F)(F)F`, the compound was called inactive.

Regarding `C=CC(=O)OCC(F)(F)C(F)(F)C(F)(F)C(F)(F)C(F)(F)C(F)(F)C(F)(F)F`, the result was inactive.

With `O=C(O)C(F)(F)C(F)(F)C(F)(F)C(F)(F)C(F)(F)C(F)(F)C(F)(F)C(F)(F)C(F)(F)C(F)(F)C(F)(F)C(F)(F)F`, the compound was classed as inactive.

Regarding `FC(F)(F)C(F)(F)C(F)(F)C(F)(F)C(F)(F)C(F)(F)C(F)(F)C(F)(F)F`, the outcome was inactive.

Turning to `OCC(F)(F)C(F)(F)C(F)(F)C(F)F`, the result was inactive.

Take `C=CC(F)(F)C(F)(F)C(F)(F)C(F)(F)C(F)(F)C(F)(F)C(F)(F)C(F)(F)F`: the result was inactive.

For `CN(C)Cc1ccccc1O`, the outcome was inactive.

With `CCN(Cc1cccc(S(=O)(=O)O)c1)c1ccc(C(=C2C=CC(=[N+](CC)Cc3cccc(S(=O)(=O)O)c3)C=C2)c2ccc(O)cc2S(=O)(=O)[O-])cc1`, the compound was classed as inactive.

For `CCCCCCCOC(=O)c1ccccc1C(=O)OCCCCCCC`, the compound was classed as inactive.

Regarding `CCCCCC=O`, the compound was classed as inactive.

Take `OCCCC(F)(F)C(F)(F)C(F)(F)F`: the call was inactive.

Turning to `O[Si](c1ccccc1)(c1ccccc1)c1ccccc1`, the compound was called inactive.
